Calls of active or inactive are those of the source. Entries that show only a call come without a potency. Calls follow the shape of the full dose curve.
Molecular target: Gonadotropin-releasing hormone receptor (Homo sapiens) (UniProt P30968)
Experiment: Human gonadotropin-releasing hormone receptor (GnRHR) small molecule agonists, calcium flux assay in GnRHR-HEK293 cells (AID 1920063); also: nearly all actives have a fitted effect of over 35% in size
Details: calcium flux fluorescence, agonist mode; series mostly up to 57.6 µM
Source text: National Center for Advancing Translational Sciences [NCATS]
Division of Preclinical Innovation [DPI]
U.S. Environmental Protection Agency [EPA]
National Institutes of Environmental Health Sciences [NIEHS]
National Toxicology Program [NTP]
U.S. Food and Drug Administration [FDA]
Gonadotropin-releasing hormone receptor (GnRHR) is a G-protein-coupled receptor (GPCR) and acts (through phospholipase C) to increase intracellular inositol trisphosphate and then release intracellular calcium stores. Cell-based GnRHR-Hek293 calcium influx assay is using HEK293 cells that have been genetically engineered to express the human GnRHR, which activity can be measured by calcium signaling. A compound/drug can activate (agonist) GnRHR that can be monitored by levels of intracellular calcium.
GnRHR-HEK293 cells developed by Codex Corp contain human GnRHR reporter gene, which was stably integrated into HEK 293 cells. The compound activation can be detected by fluorescence intensity via calcium flux assay. This cell line has been used to screen the Tox21 10K compound library to identify GnRHR agonists.
GnRHR-Hek293 cells were dispensed at 1500cells/4uL/well in 1536-well black wall/clear bottom plates using a multidrop dispenser. After the assay plates were incubated at a 37 C/5% CO2 incubator for 18 hours, 4 uL of Calcium Dye Solution was added to each well. The plates were incubated at 37 C for 1 hour. For agonist mode, 23 nL of compounds dissolved in DMSO, positive controls or DMSO only was transferred to the assay plate by a pin tool station. The fluorescence intensity in the plates was measured using FDSS 7000EX kinetic plate reader with a filter set of Ex/Em=480/540 for 3 min at 1 sec intervals. Each test compound was measured at 15 concentrations and in triplicates.

Chain of Gonadotropin-releasing hormone receptor (Homo sapiens) (P30968 whole entry, looked up): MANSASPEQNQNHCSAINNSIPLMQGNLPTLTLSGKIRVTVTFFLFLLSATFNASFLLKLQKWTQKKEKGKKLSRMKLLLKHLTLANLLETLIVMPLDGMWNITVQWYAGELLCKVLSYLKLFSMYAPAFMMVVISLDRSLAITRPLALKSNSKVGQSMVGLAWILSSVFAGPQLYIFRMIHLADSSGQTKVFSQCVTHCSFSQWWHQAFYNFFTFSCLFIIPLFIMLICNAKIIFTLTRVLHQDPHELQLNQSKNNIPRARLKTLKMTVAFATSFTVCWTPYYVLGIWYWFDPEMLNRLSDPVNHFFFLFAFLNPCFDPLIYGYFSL

Row | Structure (SMILES) | Potency
1 | CC(=O)O[C@]1(C(C)=O)CC[C@H]2[C@@H]3C=C(Cl)C4=CC(=O)CC[C@]4(C)[C@H]3CC[C@@]21C | inactive
2 | O=C1CCCCCCCCCCCN1 | inactive
3 | CC[N+](CC)(CC(=O)Nc1c(C)cccc1C)Cc1ccccc1 | inactive
4 | Cc1cccc(O)c1 | inactive
5 | CCCCCCCC=O | inactive
6 | CCCCCCCCCCN | inactive
7 | CCCCCCCCC | inactive
8 | CCCCCCCCCCCCS | inactive
9 | C[C@@H](O)[C@H]1C(=O)N2C(C(=O)O)=C(S[C@@H]3CN[C@H](C(=O)N(C)C)C3)[C@H](C)[C@H]12 | inactive
10 | COCC(=O)O | inactive
11 | O=C(O)CCC(=O)O | inactive
12 | CC#C[C@]1(O)CC[C@H]2[C@@H]3CCC4=CC(=O)CCC4=C3[C@@H](c3ccc(N(C)C)cc3)C[C@@]21C | inactive
13 | C=C(C)C(=O)Nc1ccc(Cl)c(Cl)c1 | inactive
14 | O=C(O)Cc1cccc2ccccc12 | inactive
15 | CC(=O)c1ccc(S(=O)(=O)NC(=O)NC2CCCCC2)cc1 | inactive
16 | CC(=O)OC(C)(C)C1CC=C(C)CC1 (stereo not given) | inactive
17 | CC(O)COc1ccccc1 (stereo not given) | inactive
18 | Cc1ccc(C(=O)O)o1 | inactive
19 | NC(=S)NNC(N)=S | inactive
20 | C=CC(=O)OCCCCCCCC(C)C | inactive

Row | Structure (SMILES) | Potency
21 | CN(C)CCCN | inactive
22 | CC(C)=CCC/C(C)=C\CO | inactive
23 | Cc1ccc(S(=O)(=O)O)cc1C | inactive
24 | Nc1ccn([C@H]2CC[C@@H](CO)O2)c(=O)n1 | inactive
25 | O=[N+]([O-])C(CO)(CO)CO | inactive
26 | CCN(CC)C(=O)c1cccc(C)c1 | inactive
27 | C=C(C)C(=O)O[C@H]1C[C@@H]2CC[C@@]1(C)C2(C)C | inactive
28 | CS(=O)(=O)OCCCCOS(C)(=O)=O | inactive
29 | OC[C@H]1O[C@@H](Oc2ccc(O)cc2)[C@H](O)[C@@H](O)[C@@H]1O | inactive
30 | O=C(O)C1=NN(c2ccc(S(=O)(=O)O)cc2)C(=O)C1 | inactive
31 | c1ccc2cc(Nc3ccc(Nc4ccc5ccccc5c4)cc3)ccc2c1 | inactive
32 | Clc1ccc(Cl)c(Cl)c1Cl | inactive
33 | Cc1cnc(NC(=O)C2=C(O)c3ccccc3S(=O)(=O)N2C)s1 | inactive
34 | C[C@]12CC[C@@H]3c4ccc(O)cc4CC[C@H]3[C@@H]1CC[C@H]2O | inactive
35 | c1cnc2c(c1)ccc1cccnc12 | inactive
36 | Cc1cccc([N+](=O)[O-])c1C | inactive
37 | c1ccc(OCCOc2ccccc2)cc1 | inactive
38 | C=CC(=O)NC(C)(C)CS(=O)(=O)O | inactive
39 | CCc1ccc(O)cc1 | inactive
40 | CCCCC/C(C=O)=C\c1ccccc1 | inactive

Reference: PubChem BioAssay (Tox21)
